Six1-Eya2 inh = blocks human Six1 binding to Eya2 | Q15475+O00167 | AlphaScreen GST-Six1/His-Eya2 binding, biochemical; active compounds read low | activity change, % (concentration not given with the values) | actives 0.56% (n = 360,000); in the data active means activity change below about -65%; inconclusive means mostly about -30% to -63%
Target sequence (O00167 whole entry, looked up): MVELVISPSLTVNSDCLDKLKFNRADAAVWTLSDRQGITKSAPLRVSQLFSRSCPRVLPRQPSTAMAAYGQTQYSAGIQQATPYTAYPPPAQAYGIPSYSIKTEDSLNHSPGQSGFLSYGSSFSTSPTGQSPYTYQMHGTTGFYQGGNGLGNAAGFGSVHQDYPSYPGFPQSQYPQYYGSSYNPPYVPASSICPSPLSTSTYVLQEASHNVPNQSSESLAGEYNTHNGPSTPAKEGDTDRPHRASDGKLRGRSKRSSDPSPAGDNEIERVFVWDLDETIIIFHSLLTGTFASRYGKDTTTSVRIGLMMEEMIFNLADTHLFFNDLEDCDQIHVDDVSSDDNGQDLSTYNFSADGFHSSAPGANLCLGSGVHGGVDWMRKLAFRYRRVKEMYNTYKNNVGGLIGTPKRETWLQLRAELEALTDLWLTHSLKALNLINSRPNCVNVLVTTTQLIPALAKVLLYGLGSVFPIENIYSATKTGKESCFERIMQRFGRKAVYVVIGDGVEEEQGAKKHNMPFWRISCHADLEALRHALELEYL
Target sequence (Q15475 whole entry, looked up): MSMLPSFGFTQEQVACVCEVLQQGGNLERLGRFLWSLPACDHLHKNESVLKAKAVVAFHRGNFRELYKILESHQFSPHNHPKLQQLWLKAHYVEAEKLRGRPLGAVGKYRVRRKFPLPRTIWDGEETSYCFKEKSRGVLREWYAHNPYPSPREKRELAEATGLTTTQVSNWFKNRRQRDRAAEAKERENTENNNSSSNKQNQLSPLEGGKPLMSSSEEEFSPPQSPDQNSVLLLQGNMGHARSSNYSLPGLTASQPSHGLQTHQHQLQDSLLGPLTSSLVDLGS
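GST-Six1 + His-Eya2 (5X stock: 250/500 nM); Tris pH 8.0, 300 mM NaCl, 0.05% BSA, 0.02% Tween 20; GSH donor/Ni acceptor beads; 1 h 37 °C dark; AlphaScreen readout.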
RORg inh = blocks mouse ROR gamma transcriptional activity; P51450; Drosophila S2 Gal4-RORgamma UAS-luciferase reporter, 20 h; Potency, µM (series often up to 53.6 µM), hits mostly inhibitors; actives 5.4% (n = 310,000); further: nearly all actives have a fitted effect of over 60% in size
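A Gal4/UAS one-hybrid system in insect cells: metallothionein-promoter Gal4–ROR gamma fusion plus Photinus luciferase reporter. Copper sulfate 700 uM final, 20 hr ambient incubation, luminescent detection after 10 min with reagent.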
CtBP-E1A blk = inhibitors of CtBP/E1A interaction. AlphaScreen GST-E1A/His-CtBP binding, 1536-well; active compounds read low. activity change, % (concentration not given with the values). actives 0.49% (n = 340,000). AID 651724; in the data active means activity change below about -65%; inconclusive means mostly about -30% to -63%
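Homogeneous bead-based format: GST-tagged E1A captured on glutathione donor beads, His-tagged CtBP on nickel acceptor beads; compounds precede bead addition by 2 h at 37 °C.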
VP16 counter = inhibits Gal4-VP16 luciferase reporter, ROR gamma counter-screen; Drosophila S2 Gal4-VP16 UAS-luciferase, luminescence, 20 h; Potency, µM (series often up to 53.6 µM), usual class: inhibitors; actives 3.5% (n = 310,000);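 further: Gal4-VP16 expression switched on by copper sulfate through the metallothionein promoter; nearly all actives have a fitted effect of over 50% in size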
PKM2 act = increases activity of human pyruvate kinase M2 | purified PKM2, Kinase-Glo ATP luminescence, activation; response scale: 0% is enzyme alone, no compound | actives 0.34% (n = 260,000) | Potency, µM (series often up to 57.5 µM), hits mostly activators | P14618 | AID 1631; further: nearly all actives have a fitted effect of over 55% in size
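Kinase-Glo luminescence reports ATP generated from ADP (0.1 mM) and PEP (0.5 mM) by purified hPK-M2 after 1 h at room temperature, pH 7.2 imidazole buffer; intermediate enzyme activity allows detecting inhibitors and activators.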
Numbers stand for hits; 0 = inactive; ? = inconclusive; - = not tested or not shown; [ ] = another dose, or the depositor's remark. Compounds with a hit are over-represented: about 5.6% of the library has one in this group of screens. Unless noted, the call rests on the fitted dose curve; in most records, active means well fitted curve in the direction sought with a large enough effect; inconclusive means small, poorly fitted or top-dose-only effect, or another doubt; inactive means no such curve, though single readings can be large; an effect the other way counts as inactive or inconclusive.

SMILES	Six1-Eya2 inh	RORg inh	CtBP-E1A blk	VP16 counter	PKM2 act
Cn1c(=O)n(C)c2cc(S(=O)(=O)NCc3ccccc3)ccc21	0	0[10 µM]	0	0	18µM
Cc1ccc(C)c(NC(=S)NCCc2ccc(F)cc2)c1	0	2.51µM	-	3.16µM	0
Cc1nc2ccccc2cc1OCc1ccc(Cl)cc1	0	?	0	3.5µM	0
COc1cc([N+](=O)[O-])cc(/C=N/NC(=O)CSc2ccccn2)c1O	-82	0.63µM	-91	6.3µM	0
COc1ccc2nc(Cl)c(C3CC(c4ccco4)=NN3C(=O)CCCC(=O)O)cc2c1 (stereo not drawn)	0	0	0	0	22µM
CCCC1S/C(=N/N=C/c2cccs2)NC1=O (stereo not drawn)	0	0.224µM	0	0.398µM	0
CCc1ccc(NC(=O)NCC2CCN(c3ccc(OC)cc3)C2)cc1 (stereo not drawn)	0	0	0	0	0
COc1ccc(OC)c(S(=O)(=O)Nc2ccc3[nH]c(=O)[nH]c3c2)c1	0	0	0	0	-
OCC1(CO)COC(CCc2ccccc2)=N1	0	0	-	0	0
O=C(c1ccncc1)N1CCN(S(=O)(=O)c2cccc(C(F)(F)F)c2)CC1	0	-	0	-	-
O=C(c1cccc([N+](=O)[O-])c1)N1CCCC(C(=O)N2CCc3ccccc3C2)C1 (stereo not drawn)	0	0	-	0	-
Cc1cccc(Cc2ncc(C(F)(F)F)cc2Cl)c1	0	0	-	0	-
CCCN1CCC(=O)N(C(CSc2ccc(Br)cc2)c2ccccc2)CC1 (stereo not drawn)	-	0	-	0	-
C[C@@H](NC(=O)c1cc2c([nH]c3ccccc32)c(-c2ccccc2)n1)C(=O)O	0	0	-	0	-
Cc1ccc(N2C(=O)CCC(C(=O)O)C2c2cccs2)cc1 (stereo not drawn)	0	0	0	0	0
COC(=O)COc1ccc(S(=O)(=O)Nc2ccccc2SC)cc1	0	0	0	0	0
COC(=O)c1sccc1OCc1cccc(OC)c1	0	0	-	?	0
CN(C)c1ccc(/C=C/c2nc3ccccc3c(=O)[nH]2)cc1	0	2µM	-	?	-
CSCCC(NC(=O)COc1ccccc1)C(=O)N(C)Cc1cccc(F)c1 (stereo not drawn)	0	-	0	-	-
COc1cc(OC)c2c(c1C(CCN1CCOCC1)c1ccc(N(C)C)cc1)OC(=O)CC2c1ccc(N(C)C)cc1 (stereo not drawn)	-80	?	?	0	0
Cc1nc(C)c(-c2csc(Nc3ccc(O)c(C(=O)O)c3)n2)s1	-70.7	?	0	0	0
CN1c2ccccc2-c2nc3ccccc3n2C1c1ccncc1 (stereo not drawn)	0	0	0	0	0
O=c1c2cn[nH]c2[nH]c(=S)n1-c1ccccc1	0	0	0	0	0
COc1cc2c(cc1OC)-c1c(oc3cc(O)cc(O)c3c1=O)CO2	-	?	-	20µM	-
CCOc1ccc(C(=O)CCC(=O)O)cc1	0	0	0	0	0
SMILES	Six1-Eya2 inh	RORg inh	CtBP-E1A blk	VP16 counter	PKM2 act
Cc1cc(C)c(S(=O)(=O)/N=C2/C=C(Sc3ncn[nH]3)C(=O)c3ccccc32)cc1C	0	3.98µM	0	3.16µM	0
S=c1[nH]nc(COc2ccccc2)n1/N=C/c1ccncc1	0	10µM	-	0	0
CCCC(=O)NC(c1ccc(N(C)C)cc1)c1c(O)ccc2ccccc12 (stereo not drawn)	0	?	0	0	0
COc1ccc(C2CC(=O)Oc3cc(C)c(Cl)c(C)c32)cc1 (stereo not drawn)	0	?	0	31.6µM	-
COc1ccc(Cn2ccnc2SCC(=O)Nc2ccc(F)cc2F)cc1	0	-	0	-	-
C/C(=N\N1CCN(c2ccccc2)CC1)c1ccc(O)cc1	0	0	0	0	-
CC(C)c1ccc(-n2cccc2/C=C2/C(=N)N3C=CSC3=NC2=O)cc1	0	7.1µM	0	16µM	0
CCCCn1c(Nc2ccc(OC)cc2)nc2ccccc21	0	10µM	-	?	0[11.5 µM]
CN(C=[N+](C)C)c1cccc2c1C(=O)c1ccccc1C2=O	-66	0	-68	0	0
C[C@H]1CN([C@@H](C)CO)C(=O)c2cc(C#CCC3CCCC3)cnc2O[C@@H]1CN(C)C(=O)CC1CC1	0	-	0	-	-
O=C(c1cccs1)N(Cc1ccco1)Cc1cc2ccccc2[nH]c1=O	0	0[10 µM]	0	0	22µM
Cc1ccc(/C=C/C(=O)c2nc3ccccc3[nH]2)cc1	0	6.3µM	0	?	0
COc1ccc(C/C(N)=N/OC(=O)c2ccc(Cl)cc2)cc1	0	0	0	0	0
COC(=O)[C@]1(Cc2ccccc2)N[C@H](c2ccc(-c3cccc(Cl)c3)cc2)[C@@H]2C(=O)N(C)C(=O)[C@@H]21	0	-	0	-	-
Cc1ccc(-c2cn(-c3ccccc3F)c(=S)[nH]2)cc1	0	1.78µM	0	7.08µM	-
